# An excerpt weighted towards active compounds, which were near 22% of everything screened.
# CYP2C9 act – increases human cytochrome P450 2C9 activity; P11712; recombinant CYP2C9, luciferin-H conversion, luminescence; stronger effect = higher value; factor 1 = untreated enzyme, 0 = blocked; activation factor at 5 µM; 96,000 tested, 1.4% active;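 active means activation factor of 2 or more for CYP2C9 at a 5 µM dose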;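 further: 0 = sulfaphenazole-blocked wells and 1 = vehicle-only wells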
# Measles CPE – protection of cells from measles virus; protection (pct of control), % at 4 µM; 140,000 tested, 1.5% active; AID 841; Measles virus-infected cells, CPE protection, absorbance; in the data active means protection mostly above about 24%, no sharp cut-off; inactive means mostly below about 26%
# CYP2C9 inh – human CYP2C9 inhibition; P11712; CYP2C9 Supersomes, luciferin-H conversion, luminescence; inhibition, % at 5 µM; 96,000 tested, 20% active;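 active means blocking of liver enzyme CYP2C9 beyond about 50% at 5 µM, limit read from the data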
# CYP2C19 inhib – inhibitors of human CYP2C19; 96,000 tested, 21% active; P33261; inhibition, % at 5 µM; CYP2C19 Supersomes, luciferin-H EGE luminescence, 30 min;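 active means CYP2C19 inhibition above a set limit at 5 µM in the primary screen, cut at about 50% in these data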;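 further: plate controls were negative control wells for no effect and 2.5 mM tranylcypromine positive control for full effect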
# Target sequence (P33261 whole entry, looked up): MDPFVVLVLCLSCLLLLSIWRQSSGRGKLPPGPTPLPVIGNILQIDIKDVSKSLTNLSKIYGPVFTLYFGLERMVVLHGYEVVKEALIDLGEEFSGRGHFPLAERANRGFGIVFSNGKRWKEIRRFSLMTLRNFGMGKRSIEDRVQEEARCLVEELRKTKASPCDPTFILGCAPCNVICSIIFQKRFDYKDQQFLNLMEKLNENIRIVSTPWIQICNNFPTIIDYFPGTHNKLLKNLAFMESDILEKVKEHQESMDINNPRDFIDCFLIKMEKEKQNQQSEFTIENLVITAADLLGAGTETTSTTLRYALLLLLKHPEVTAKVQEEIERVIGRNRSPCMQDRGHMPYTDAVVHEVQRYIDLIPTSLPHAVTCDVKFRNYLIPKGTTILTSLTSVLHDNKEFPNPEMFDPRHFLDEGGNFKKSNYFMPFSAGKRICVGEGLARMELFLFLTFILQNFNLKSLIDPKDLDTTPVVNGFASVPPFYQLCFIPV
# CYP2C19 act – activators of human cytochrome P450 2C19 | P33261 | recombinant CYP2C19, luciferin-H EGE luminescence; stronger effect = higher value; 0 = fully inhibited enzyme, 1 = untreated enzyme | activation factor at 5 µM | 96,000 tested, under 10 active;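 active means activation factor of at least 2 at 5 µM in the primary screen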;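 further: 0 = wells with 2.5 mM tranylcypromine and 1 = vehicle-only wells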
# * = called active by the depositor; . = no result shown.
SMILES,CYP2C9 act,Measles CPE,CYP2C9 inh,CYP2C19 inhib,CYP2C19 act
Cc1ccc(S(=O)(=O)NNc2ccccc2)cc1,1.2,8,-16,20,0.8
CCn1c(C(C)NC(=O)c2cccs2)n[nH]c1=S (stereo not drawn),.,29,.,.,.
Brc1[nH]nc2ccccc12,1.1,17,-12,10,0.9
Cc1cccc(Oc2c(C=O)c3ccccc3n2C)c1,1.4,5,-36,36,0.6
CC(=O)Nc1ccc(NCC(O)COc2ccccc2)cc1 (stereo not drawn),0.7,5,34,56*,0.4
COc1ccc(-c2cc(CCCC(=O)N3CCN(c4ccc(OC)cc4)CC3)no2)cc1,0.3,3,71*,70*,0.3
CCOCCCNC(=O)c1c[nH]c2ccc(C)cc2c1=O,.,12,.,.,.
COc1ccc(OCCCC(=O)Nc2ccc3c(c2)OCO3)cc1,0.3,10,68*,41,0.6
CCOc1ccccc1N(CC(=O)NCc1ccc(OC)cc1)S(C)(=O)=O,0.4,22,62*,89*,0.1
CCc1ccccc1NC(=O)C(Cc1cccc(OC)c1OC)c1nn[nH]n1 (stereo not drawn),0.5,9,50*,0,1
CCN(CC)S(=O)(=O)c1cccc(-c2nnc(SCC#N)n2Cc2ccccc2)c1,0.8,5,18,23,0.8
CCCCSC1(SCCCC)N=C(N)C2(C#N)C(c3ccccc3)NC(C)=CC12C#N (stereo not drawn),1.1,16,-8,-9,1.1
Cc1nc2c(C(=O)NCc3cccs3)cnn2c(C)c1Cc1ccccc1,.,9,.,.,.
CC(=O)Nc1ccc(NC(=O)c2cc(C)nn2-c2ccccc2)cc1,0.9,53*,14,3,1
O=C(c1ccc(CS(=O)(=O)Cc2ccc(Cl)cc2)o1)N1CCCC1,0.6,10,40,30,0.7
Nn1c(SCC(=O)N2CCCCCC2)nnc1-c1ccncc1,0.8,8,23,31,0.7
Cc1cccc(N/C=C/C(=C(C#N)C#N)N(C)C)c1,0.1,21,87*,76*,0.2
COC(=O)N(NC(=O)C(O)(c1ccccc1)c1ccccc1)c1ccc(C)cc1,.,7,.,.,.
COc1ccccc1-c1nnc2sc(COc3ccc(Cl)cc3)nn12,0.1,5,88*,81*,0.2
Cc1cc(=O)oc2cc(OC(C)C(=O)N3CCCc4ccccc43)ccc12 (stereo not drawn),0.2,9,84*,38,0.6
Cc1occc1C(=O)NC(C)c1ccc2c(c1)OCO2 (stereo not drawn),1,5,-3,62*,0.4
CC(C(=O)Nc1cc([N+](=O)[O-])ccc1Cl)N1CCN(c2ccccc2O)CC1 (stereo not drawn),.,5,.,.,.
Cc1ccnc(NC(=O)CCC(=O)N(CC(=O)NC2CCCCC2)c2ccc3c(c2)OCO3)c1,0.2,.,75*,41,0.6
O=C(NCC1CCCO1)c1ccc(CS(=O)(=O)c2ccc(Br)cc2)o1 (stereo not drawn),0.9,10,14,-4,1
O=C(CSCc1cnn(-c2ccccc2)c1-n1cccc1)NCC1CCCO1 (stereo not drawn),0.2,7,79*,80*,0.2
SMILES,CYP2C9 act,Measles CPE,CYP2C9 inh,CYP2C19 inhib,CYP2C19 act
Cc1csc(NC(=O)CSc2nnc(-c3ccncc3)o2)n1,0.7,4,29,55*,0.5
CCn1cc(C(=O)Nc2ccc(C)c([N+](=O)[O-])c2)cn1,.,10,.,.,.
COc1ccc(CCNC(=O)C2CCN(S(=O)(=O)c3cc(OC)ccc3OC)CC2)cc1,1.5,3,-50,34,0.7
Cc1cccc(OCc2nc(C#N)c(NCCN(C)C)o2)c1,1,10,-2,8,0.9
O=C(Nc1ccccc1)N1CCN2C(=O)c3ccccc3C12c1ccccc1 (stereo not drawn),0,7,96*,93*,0.1
COc1ccc(C(=O)Oc2c(C)occc2=O)cc1OC,1.1,48*,-10,-5,1.1
Cc1cc(C)n2nc(SCC#N)nc2n1,.,13,.,.,.
CC(=O)c1c(COC(=O)c2ccncc2)nc2ccccc2[n+]1[O-],0.6,7,35,92*,0.1
CC1CCN(S(=O)(=O)c2ccc3c(c2)oc(=O)n3CC(=O)N2c3ccccc3CC2C)CC1 (stereo not drawn),0.6,3,42,46,0.5
CCOc1cccc(OCCOc2ccc(C(=O)c3ccccc3)cc2)c1,.,2,.,.,.
CCOc1ccc(C2CC(c3cccc(OC)c3)n3nc(N)nc3N2)cc1 (stereo not drawn),0.8,13,21,3,1
O=C(CCc1ccccc1)Nc1ccncc1,0.2,13,83*,86*,0.1
Cc1ccccc1NC(=O)C1CCCN1C(=O)NC1CCCCC1 (stereo not drawn),1.1,6,-10,-9,1.1
CSc1nc(-c2ccco2)nn1C(=O)c1ccc(C)cc1,1.1,34,-5,-13,1.1
Nc1nc(N)nc(-c2ccccn2)n1,1,5,-2,20,0.8
Cc1ccc(C(C(=O)NC2CCCCC2)N(Cc2ccco2)C(=O)Cc2c[nH]c3ccccc23)o1 (stereo not drawn),0.5,18,46,54*,0.5
Cn1cccc1C(=O)N1CCN(c2cccc(C(F)(F)F)c2)CC1,0.8,10,22,76*,0.2
Cc1cccc(C(=O)NNC(=O)c2ccc(-c3ccccc3)cc2)c1,1.9,3,-85,14,0.9
C(=C\c1ccccc1)/CSc1nnc(-c2cccnc2)o1,0.8,5,16,55*,0.4
CCN(CC)S(=O)(=O)c1ccc2nc(NC(=O)c3cccs3)sc2c1,0.4,5,62*,12,0.9
Cc1nnc(C)n1/N=C/c1ccccn1,0.9,2,14,16,0.8
CCCn1nnc(NC(=S)NC(=O)CC)n1,0.9,6,8,71*,0.3
CCCCC(c1nnnn1CC1CCCO1)N1CCN(c2cc(Cl)ccc2C)CC1 (stereo not drawn),0.1,1,90*,96*,0
CCCn1c2c(c(O)c(C(=O)Nc3ccccc3)c1=O)CCCC2,0.2,3,76*,13,0.9
COc1cccc(C(=O)Nc2cccc(SC)c2)c1,0.6,10,41,87*,0.1
CCCCCOP(=O)(OCCCCC)C1(NS(=O)(=O)c2ccccc2)C=CC(=O)c2ccccc21 (stereo not drawn),0.4,17,56*,8,0.9
CC1(C)CC2CC(C)(CN2C(=O)COc2cccc3ccccc23)C1 (stereo not drawn),1.6,5,-57,2,1
CCOC(=O)c1c(C)[nH]c(C(=O)Cn2nnc(-c3ccccc3)n2)c1C,0.5,11,48,59*,0.4
Cc1cccc(NC(=O)c2onc3c2CCCC3)n1,.,19,.,.,.

# Source: PubChem BioAssay (several laboratories)
